Compound activity from PubChem.
In the library only some 1.4% were active in any assay of this set; here they are far more common.
Mtb MbtI inh = MbtI salicylate synthase inhibitors, primary screen, biochemical, fluorescence intensity | P9WFX0 | purified MbtI enzyme, fluorescence intensity read-out | inhibition, % (no concentration beside the values) | 0.89% of 100,000 active | AID 493033, 2011; in the data active = inhibition mostly above about 56%, no sharp cut-off; inactive = mostly below about 77%
Polio RdRp inh = poliovirus RdRp elongation inhibitors, primary screen, biochemical, fluorescence polarization, total intensity. Genome polyprotein (Poliovirus type 1 (strain Mahoney)), P03300. poliovirus polymerase elongation; hits give low values. % elongation, % (compound at 16.7 µg/mL). 0.66% of 150,000 active. AID 588519, 2011; in the data active = % elongation below about 90%
Mtb MenB inh = M. tuberculosis MenB inhibitors, primary screen, biochemical, absorbance; MenB enzyme assay, absorbance read-out; AID 540299, 2011; 0.43% of 100,000 active; inhibition, % (no concentration beside the values); 1,4-dihydroxy-2-naphthoyl-CoA synthase (Mycobacterium tuberculosis (strain ATCC 25618 / …; in the data active = inhibition above about 21%, passing the limit was not always enough
Target sequence (P9WNP5 whole entry, looked up): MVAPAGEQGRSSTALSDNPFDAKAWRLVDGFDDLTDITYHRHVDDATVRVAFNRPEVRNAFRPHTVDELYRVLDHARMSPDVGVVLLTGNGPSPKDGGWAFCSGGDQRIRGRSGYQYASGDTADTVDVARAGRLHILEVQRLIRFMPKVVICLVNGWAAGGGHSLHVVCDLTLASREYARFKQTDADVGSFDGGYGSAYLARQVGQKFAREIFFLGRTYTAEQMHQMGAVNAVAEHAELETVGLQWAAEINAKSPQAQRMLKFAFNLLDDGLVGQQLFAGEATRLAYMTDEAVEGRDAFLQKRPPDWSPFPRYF
AID504770 = growth inhibition of E. coli YBA685, primary screen, V. cholerae RctB inhibitors | E. coli YBA685 rctB-dependent plasmid, OD600 growth, 3 h; hits give low values | z-score (test concentration not listed) | 0.27% of 130,000 active; in the data active = z-score below about -2, passing the limit was not always enough
Numbers stand for hits; 0 = inactive; - = no result given.

SMILES	Mtb MbtI inh	Polio RdRp inh	Mtb MenB inh	AID504770
CCN(CC)C(=O)c1sc(NC(=O)C(C)Sc2nc(-c3ccccc3)cc(C(F)(F)F)n2)c(C(=O)OC)c1C (stereo not drawn)	-	84	-	-
COC(CNc1ncnc2sc(-c3ccccc3)cc12)OC	79.8	0	0	0
COc1nc(NC(=O)NS(=O)(=O)Nc2cccc3cccnc23)nc(OC)n1	0	79	0	0
O=C1NC(=Nc2ccc(F)cc2)CS1	78	0	0	0
OC(c1ccc(Cl)cc1)C(O)c1nc2ccccc2[nH]1 (stereo not drawn)	0	0	0	0
O=C1C(c2c(O)n(-c3cc(Cl)cc(Cl)c3)[nH]c2=O)=Nc2ccccc21	84	0	0	0
O=C(CC(NC(c1ccccc1)c1ccccc1)C(=O)O)c1ccc(Cl)cc1 (stereo not drawn)	-	0	72	0
[O-]c1n[n+](-c2ccccc2)no1	-	0	0	-3
Cc1ccc(C)c(CN2C(=O)CSc3ccc(C(=O)NCCc4ccc(Cl)cc4)cc32)c1	-	0	-	-
C[C@@H]1NCCc2cc(O)c(O)cc21	76.4	0	0	-
O=C(O)CCC(=O)c1ccccc1	0	75.0	0	0
CC1CCCC(C)N1C(=O)CCN1C(=O)C2C3C=CC(C3)C2C1=O (stereo not drawn)	0	0	0	0
CC(C)(C)OC(=O)N1CCN(C(=O)Nc2ccc(C(=O)O)cc2)CC1	0	0	0	0
CC1CCN(C(=O)c2ccc(C(C)(C)C)cc2)CC1	-	0	0	0
Nc1ccc2c(c1)OC1(O)c3ccccc3C(=O)C21O (stereo not drawn)	0	0	0	0
CCO/C=C1/C(=O)N(Cc2ccc(OC)cc2)C(=O)c2ccccc21	0	36.0	0	0
Fc1ccccc1-c1nnc2ccc(C(F)(F)F)cn12	-	16.0	0	0
COc1ccc2[nH]c3c(=O)n(Cc4ccccc4Cl)cnc3c2c1	-	-	-	0
Nc1ccc(N2CCOCC2)c(N)c1	0	56.0	0	0
O=C(O)Cc1n[nH]c(=O)c2ccccc12	0	0	36.6	0
CCN1CCC2(CC1)N=C(c1ccccc1)C(=S)N2	77.4	0	0	0
FC(F)(F)c1ccccc1CN1CCN(CC2CC3C=CC2C3)CC1 (stereo not drawn)	-	48	0	0
N/C(Cc1nc2ccccc2[nH]1)=N\O	0	0	44	0
Cc1nc2ccccc2c(=O)n1-c1cccc(NC(=O)c2ccc3c(c2)OCO3)c1	0	0	0	0
CCS(=O)(=O)n1nc(-c2ccco2)nc1SC	82.3	0	0	0
SMILES	Mtb MbtI inh	Polio RdRp inh	Mtb MenB inh	AID504770
Cc1c(-c2ccnc(N)n2)cnn1-c1ccccc1	-	-	-	0
COc1cc(C(=O)Nc2c3c(nn2-c2ccc(F)cc2)CS(=O)(=O)C3)cc(OC)c1OC	0	0	0	-3.15
CSc1nnc(C(C)(C)C)c(=O)n1N	0	0	0	0
CC/C(=C\c1sc2ccc(OC)cc2[n+]1CC)SCC(=O)O	0	0	0	0
CC(=O)Nc1ccc(O)c(C(=O)O)c1	-	-	-	0
CSc1nc2c(=S)[nH]c(=S)[nH]c2s1	55.4	82.0	0	0
NC(=O)CN1C(=O)C(O)(CC(=O)c2ccccc2)c2ccccc21 (stereo not drawn)	0	0	-	0
CCS(=O)(=O)NCC1COC2(CCCCC2)O1 (stereo not drawn)	0	0	0	0
O=C(Nc1ccccc1Cl)N1CCSc2ccccc21	-	0	-	-
Cc1cc(=O)[nH]c(SCC(=O)c2ccc3c(c2)NC(=O)CO3)n1	0	0	0	0
Nc1c(C(=O)Nc2ccccc2)nnn1Cc1ccccc1	0	0	0	0
CSC(C)C(=O)C1=C(O)c2ccccc2C1=O (stereo not drawn)	-	-	-	0
O=C(CCn1c(=O)oc2ccccc21)Sc1ccc(Cl)cc1Cl	70.3	87.0	0	0
N#CCC(=O)c1ccccc1	0	0	-	0
Cn1nc(-c2ccc(F)cc2)nc2c(=O)n(C)c(=O)nc1-2	0	36	0	0
O=C(Cn1c(=O)c2cccn2c2cccnc21)N1CCCC1	0	0	0	0
O=C(O)CCN1C(=O)/C(=C/c2ccccn2)SC1=S	74.5	0	0	0
CN(C)CCN(C(=O)Cc1ccccc1)c1nc2cc3c(cc2s1)OCCO3	0	0	0	-2.3
CCOc1cc(S(=O)(=O)NCc2ccc(OC)cc2)c(OCC)cc1-n1cnnn1	0	0	0	0
COc1cccc(N2CCN(C(=O)Cn3ncc4c5ccccc5n(C)c4c3=O)CC2)c1	-	0	-	-
CC(Sc1ncnc2sc3c(c12)CCCC3)C(=O)O (stereo not drawn)	-	0	0	-3.4
CCOC(=O)c1oc2ccccc2c1COC(=O)c1ccccc1OCC	0	0	0	0
Cc1ccc(C(=O)CCC(=O)O)s1	0	0	0	-3.3
COc1cc(NC(=O)Cn2cc(S(=O)(=O)c3ccccc3)c(=O)c3ccccc32)cc(OC)c1	-	0	-	-
CCCCc1noc(-c2ccc(OC(=O)c3ccccc3)cc2)n1	0	0	0	0
SMILES	Mtb MbtI inh	Polio RdRp inh	Mtb MenB inh	AID504770
C=CCN(CC=C)C(=O)C[n+]1cccc(C(N)=O)c1	0	0	0	0
CN1C(=O)S/C(=C/c2ccc(-c3ccc(C(=O)O)c(Cl)c3)o2)C1=O	0	0	0	0
Cc1c(C(=O)N(C)C)sc2[nH]c(=S)n(CCc3ccc(Cl)cc3)c(=O)c12	0	0	0	0
O=S(=O)(c1cccc(Cl)c1Cl)N1CCN(c2ncccn2)CC1	0	0	0	0
O=C1CNC(=O)N1Cc1ccc(F)cc1	0	0	34	0
c1ccc(-c2nnc(-c3cccnc3)nc2-c2ccccc2)cc1	0	0	0	0
O=C1NC(=O)N(Cc2ccco2)C(=O)/C1=C\c1ccco1	0	0	0	0
CN(C)C(=O)CSc1ccccc1C(=O)O	0	0	0	0
NC(=S)N1CCCC1	0	0	0	0
CCOC(=O)c1cnc2ccccc2c1NCCc1ccccc1	0	0	0	0
O=S(=O)(c1ccc(=S)[nH]c1)N1CCCCCC1	95	0	0	0
Cc1c(CCNC(=O)c2cc(S(=O)(=O)N(C)C)c(Cl)cc2Cl)c2ccccc2n1C	-	89	0	0
Nc1nonc1C(=O)NN=c1c(=O)c2ccccc2c1=O	0	47.0	0	0
c1cncc(-c2nnc(-c3cccnc3)nn2)c1	-	66	0	0
Nn1c(-c2ccco2)n[nH]c1=S	0	0	0	0
O=C(O)c1ccc(CNc2ccccc2)cc1	0	0	0	0
CC(C)c1nnc(SCC(=O)Nc2ccc(Cl)cc2)n1N	89.2	0	0	0
CCn1c2ccccc2c2n[nH]c(=S)nc21	0	0	0	0
COc1ccc(NC(=O)CSc2nc(-c3ccccc3)cc(-c3cc(OC)c(OC)c(OC)c3)c2C#N)c(OC)c1	-	0	-	-
CN(C)CCCNCc1ccco1	0	0	0	0
COc1ccc(NC(=O)c2oc3ccccc3c2NC(=O)Cc2coc3c(C)c(C)ccc23)cc1	-	-10	-	-
